For 59 compounds, liver cell % of control and parasite % of control results are on record in PubChem BioAssay.

The nature of the experiment: kinase inhibitors against Plasmodium liver-stage infection, cell-based, known kinase inhibitor set, luminescence, hepatoma host viability (AID 624392).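 Also: infected cells incubated roughly two days before readout.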 Particulars: Plasmodium liver stage in hepatoma cells, luciferase luminescence, concentration not given here; liver cell % of control: measured here: host liver cell viability; parasite % of control: stronger effect = lower value.

The structures appear in SMILES notation. Values joined by “and” are separate entries in the source; they are usually repeats but may differ in a detail not shown here. Equal entries are not always repeated. Active and inactive are the calls of the source. No rule for the calls is given here.

With `CC(C)n1cnc2c(Nc3cccc(Cl)c3)nc(NCCCO)nc21`, the liver cell % of control came out at 90.1% and the parasite % of control was 206% (inactive).

On to `NC1CCC(Nc2nc(Nc3ccc(S(=O)(=O)N4CCCCC4)cc3)c3ncn(-c4ccccc4)c3n2)CC1` (stereo not drawn), for which the liver cell % of control worked out at 103% and the parasite % of control is 336% (inactive).

Regarding `CS(=O)(=O)Nc1ccc(-c2ccc(C=C3SC(N)=NC3=O)o2)cc1`, the liver cell % of control is 105% and the parasite % of control was 130% (inactive).

In the case of `O=C(Nc1ccc(-c2csc(Nc3ccc(Cl)cc3)n2)cc1)c1cccc(C(F)(F)F)c1`, the liver cell % of control amounted to 104% and the parasite % of control was 88% (inactive).

In the case of `C=CC(=O)Nc1cccc(Oc2cc(Cl)nc3[nH]ccc23)c1`, the liver cell % of control came to 101% and the parasite % of control was 63.5% (inactive).

Consider `O=C(Nc1ccc(-c2csc(Nc3ccc(Cl)cc3)n2)cc1)c1cc([N+](=O)[O-])cc(C(F)(F)F)c1`, for which the liver cell % of control came out at 106% and the parasite % of control is 97.2% (inactive).

As to `CCN1CCN(Cc2ccc(NC(=O)c3ccc(C)c(NC(=O)c4nccnc4N)c3)cc2C(F)(F)F)CC1`, the liver cell % of control turned out to be 93.8% and the parasite % of control was 155% (inactive).

For the compound `COc1cc(NC(=O)c2csc(-c3ccncc3)n2)cc(C(=O)Nc2cccc(C(F)(F)F)c2)c1`, the liver cell % of control turned out to be 95.7% and the parasite % of control is 124% (inactive).

As for `O=C(Nc1cccc(-c2csc(Nc3cccc(C(F)(F)F)c3)n2)c1)c1cc([N+](=O)[O-])cc(C(F)(F)F)c1`, the liver cell % of control is 98.5% and the parasite % of control was 79.7% (inactive).

For the compound `COc1cc(NC(=O)c2ccnnc2)cc(C(=O)Nc2cccc(C(F)(F)F)c2)c1`, the liver cell % of control stood at 93.4% and the parasite % of control is 97.5% (inactive).

For the compound `COc1cc(NC(=O)c2cc3cccc(OC)c3o2)cc(C(=O)Nc2cccc(C(F)(F)F)c2)c1`, the liver cell % of control came to 95.6% and the parasite % of control is 62.8% (inactive).

For `CCN1CCN(Cc2ccc(NC(=O)c3ccc(C)c(NC(=O)c4cccc5[nH]ccc45)c3)cc2C(F)(F)F)CC1`, the liver cell % of control stood at 103% and the parasite % of control is 99.7% (inactive).

As for `NC(=O)c1cccc(-c2cnc(N)c(C(=O)c3cccnc3)n2)c1`, the liver cell % of control was 101% and the parasite % of control was 179% (inactive).

Turning to `COc1cc(NC(=O)c2ccno2)cc(C(=O)Nc2cccc(C(F)(F)F)c2)c1`, the liver cell % of control was found to be 96.7% and the parasite % of control was 70% (inactive).

As for `Cc1ccc(C(=O)Nc2cccc(C(F)(F)F)c2)cc1Nc1ccccn1`, the liver cell % of control turned out to be 95% and the parasite % of control is 54.6% (inactive).

As to `O=C(Nc1cccc(-c2csc(Nc3ccc(Cl)cc3)n2)c1)c1cc([N+](=O)[O-])cc(C(F)(F)F)c1`, the liver cell % of control is 95.1% and the parasite % of control is 192% (inactive).

In the case of `O=C(Nc1cccc(-c2csc(Nc3ccc(Cl)cc3)n2)c1)c1ccccc1`, the liver cell % of control is 90.9% and the parasite % of control was 112% (inactive).

As to `O=C1NC(=O)C(=Cc2ccc(-c3ccc(S(=O)(=O)N4CCNCC4)cc3)o2)C(=O)N1`, the liver cell % of control turned out to be 94.8% and the parasite % of control is 303% (inactive).

`CC(C)CC(CO)Nc1nc(N(C)c2cccc(Cl)c2)c2ncn(C(C)C)c2n1` (stereo not drawn): the liver cell % of control was 102% and the parasite % of control was 114% (inactive).

Take `CCN1CCN(Cc2ccc(NC(=O)c3ccc(C)c(NC(=O)CC4NC(=O)C(Cc5ccccc5)NC4=O)c3)cc2C(F)(F)F)CC1` (stereo not drawn): the liver cell % of control was 105% and the parasite % of control was 114% (inactive).

Turning to `COc1cc(N2CCC(O)CC2)ccc1Nc1nnc(Cl)c(Nc2ccccc2S(C)(=O)=O)n1`, the liver cell % of control stood at 86.2% and the parasite % of control was 80.5% (inactive).

With `CC(C)C(CO)Nc1nc(Nc2cc(C(=O)O)cc(C(=O)O)c2)c2ncn(C(C)C)c2n1` (stereo not drawn), the liver cell % of control was 107% and the parasite % of control is 38% (inactive).

As to `CCN1CCN(Cc2ccc(NC(=O)c3ccc(C)c(C=Cc4cnc(Nc5cc(N6CCNCC6)nc(C)n5)cn4)c3)cc2C(F)(F)F)CC1`, the liver cell % of control was found to be 96.8% and the parasite % of control is 369% (inactive).

As for `O=C(Nc1ccc(-c2csc(Nc3cccc(C(F)(F)F)c3)n2)cc1)c1cc([N+](=O)[O-])cc(C(F)(F)F)c1`, the liver cell % of control is 101% and the parasite % of control was 70% (inactive).

With `CCN1CCN(Cc2ccc(NC(=O)c3ccc(C)c(NC(=O)c4cccc(-c5cn[nH]c(=O)c5)c4)c3)cc2C(F)(F)F)CC1`, the liver cell % of control was 103% and the parasite % of control was 55.8% (inactive).

For the compound `COc1cc(C(=O)NC2CCN(C)CC2)ccc1Nc1ncc2c(n1)N(CCc1ccccc1)CCC(=O)N2C`, the liver cell % of control worked out at 98.4% and the parasite % of control is 343% (inactive).

Take `COc1cc(C(=O)NC2CCN(C)CC2)ccc1Nc1ncc2c(n1)N(C1CCCCC1)CCC(=O)N2C`: the liver cell % of control turned out to be 81.9% and the parasite % of control was 520% (inactive).

As to `CC(C)C(CO)Nc1nc(Nc2ccc(S(=O)(=O)O)c(N)c2)c2ncn(C(C)C)c2n1` (stereo not drawn), the liver cell % of control was found to be 101% and the parasite % of control is 105% (inactive).

`COc1cc(NC(=O)N2CCNC2=O)cc(C(=O)Nc2cccc(C(F)(F)F)c2)c1`: the liver cell % of control came out at 104% and the parasite % of control was 223% (inactive).

`Cn1c(C2=C(c3c4n(c5ccccc35)CCC(CN)C4)C(=O)NC2=O)cc2ccccc21` (stereo not drawn): the liver cell % of control is 41.8% and 77.6% and 88.8%; the parasite % of control is 3.36% (inactive) and 70.7% (inactive) and 90.3% (inactive).

Take `O=C1NCCC(=NNc2cccnc2)c2c1[nH]c1ccc(Cl)cc21`: the liver cell % of control was 99.3% and the parasite % of control is 133% (inactive).

For `CCN1C(=O)CC(c2ccccc2)N(C2CCCC2)c2nc(Nc3ccc(C(=O)NC4CCN(C)CC4)cc3OC)ncc21` (stereo not drawn), the liver cell % of control is 94.4% and the parasite % of control is 83.8% (inactive).

For `Cc1ccc(C(=O)Nc2cccc(C(F)(F)F)c2)cc1NC(=O)c1csc(-c2ccncc2)n1`, the liver cell % of control is 91.8% and the parasite % of control is 76.3% (inactive).

Consider `COc1cc(NC(=O)c2nccn2C)cc(C(=O)Nc2cccc(C(F)(F)F)c2)c1`, for which the liver cell % of control came to 91.3% and the parasite % of control was 84.5% (inactive).

Consider `Cc1ccc(C(=O)Nc2cccc(C(F)(F)F)c2)cc1Nc1cncnc1`, for which the liver cell % of control was determined as 102% and the parasite % of control is 53.6% (inactive).

Regarding `C=CC(=O)Nc1cccc(Oc2ccnc(Nc3ccc(N4CCN(C)CC4)cc3)n2)c1`, the liver cell % of control turned out to be 106% and the parasite % of control was 162% (inactive).

In the case of `CCN1CCN(Cc2ccc(NC(=O)c3cc(NC(=O)c4ccc5n[nH]nc5c4)cc(OC)c3)cc2C(F)(F)F)CC1`, the liver cell % of control is 101% and the parasite % of control was 138% (inactive).

As to `CCN1CCN(Cc2ccc(NC(=O)c3ccc(C)c(NC(=O)C(=O)c4c[nH]c5ccccc45)c3)cc2C(F)(F)F)CC1`, the liver cell % of control was 69.8% and the parasite % of control is 99.9% (inactive).

On to `CC(C)C(CO)Nc1nc(NCc2ccc(S(N)(=O)=O)cc2)c2ncn(C(C)C)c2n1` (stereo not drawn), for which the liver cell % of control turned out to be 95.4% and the parasite % of control is 647% (inactive).

With `CC(C)(C)OC(=O)NC(COc1cncc(Br)c1)Cc1c[nH]c2ccccc12` (stereo not drawn), the liver cell % of control came to 95.1% and the parasite % of control was 98.7% (inactive).

`COC(=O)c1ccc2c(c1)[nH]c(=O)c1c(Nc3ccc(OC(F)(F)F)cc3)ncnc12`: the liver cell % of control worked out at 107% and the parasite % of control is 97.4% (inactive).

For the compound `CC(C)n1cnc2c(Nc3ccc(F)c(Cl)c3)nc(NCCO)nc21`, the liver cell % of control was 96.9% and the parasite % of control is 107% (inactive).

On to `CC(C)CC(CO)Nc1nc(Nc2cccc(Cl)c2)c2ncn(C(C)C)c2n1` (stereo not drawn), for which the liver cell % of control was determined as 102% and the parasite % of control was 148% (inactive).

Regarding `Nc1ncc(-c2cccnc2)nc1C(=O)c1cccnc1`, the liver cell % of control is 98.8% and the parasite % of control is 75.4% (inactive).

`COc1cc(C(=O)NC2CCN(C)CC2)ccc1Nc1ncc2c(n1)N(C1CCC(O)CC1)CCC(=O)N2C` (stereo not drawn): the liver cell % of control stood at 103% and the parasite % of control is 180% (inactive).

With `CC(C)C(CO)N(Cc1cccc(F)c1)c1nc(Nc2cccc(Cl)c2)c2ncn(C(C)C)c2n1` (stereo not drawn), the liver cell % of control was determined as 91.9% and the parasite % of control is 62.1% (inactive).

Regarding `CCC(C)Oc1cc(-c2ccnc(Nc3cccc(Cl)c3)n2)ccn1` (stereo not drawn), the liver cell % of control turned out to be 58.3% and the parasite % of control was 150% (inactive).

On to `CC(C)n1cnc2c(Nc3cccc(F)c3)nc(NCCO)nc21`, for which the liver cell % of control is 95.1% and the parasite % of control was 135% (inactive).

Consider `C=CC(=O)Nc1cccc(N(C)c2ccnc(Nc3ccc(N4CCN(C)CC4)cc3)n2)c1`, for which the liver cell % of control came out at 95.1% and the parasite % of control is 6.04% (inactive).

Turning to `CCN1CCN(Cc2ccc(NC(=O)c3ccc(C)c(NC(=O)c4csc(-c5ccncc5)n4)c3)cc2C(F)(F)F)CC1`, the liver cell % of control is 99.6% and the parasite % of control is 126% (inactive).

Turning to `CC(C)n1cnc2c(N(C)c3ccccc3)nc(N(CCN(C)C)Cc3ccccc3)nc21`, the liver cell % of control amounted to 84.5% and the parasite % of control is 24.1% (inactive).

As to `NS(=O)(=O)c1ccc(-c2ccc(C=C3C(=O)Nc4ccccc43)o2)cc1`, the liver cell % of control was 99.7% and the parasite % of control is 90.6% (inactive).

With `CCN1CCN(Cc2ccc(NC(=O)c3cc(NC(=O)c4cncc(-c5cccs5)c4)cc(OC)c3)cc2C(F)(F)F)CC1`, the liver cell % of control was found to be 101% and the parasite % of control was 88.5% (inactive).

With `CCN1CCN(Cc2ccc(NC(=O)c3ccc(C)c(NC(=O)N4CCNC4=O)c3)cc2C(F)(F)F)CC1`, the liver cell % of control was 93% and the parasite % of control is 163% (inactive).

For the compound `COc1cc(O)c2c(c1)oc(=O)c1c3cc(O)c(O)cc3oc21`, the liver cell % of control came to 107% and the parasite % of control is 36.8% (inactive).

On to `C=CC(=O)Nc1ccc(CN2C(=O)N(c3c(Cl)c(OC)cc(OC)c3Cl)Cc3cnc(NCCCCN(CC)CC)nc32)cc1`, for which the liver cell % of control amounted to 96.7% and the parasite % of control is 227% (inactive).

For the compound `Cc1cn(-c2cc(NC(=O)c3ccc(C)c(NC(=O)c4cccc(-c5cn[nH]c(=O)c5)c4)c3)cc(C(F)(F)F)c2)cn1`, the liver cell % of control is 97.4% and the parasite % of control is 93.8% (inactive).

Regarding `Cc1c[nH]c(C=C2C(=O)Nc3ccccc32)c1CCC(=O)O`, the liver cell % of control is 85.5% and 92.1% and 99.1%; the parasite % of control is 58.7% (inactive) and 47.8% (inactive) and 49.4% (inactive).

On to `COc1cc(NC(=O)c2cc(C)on2)cc(C(=O)Nc2cccc(C(F)(F)F)c2)c1`, for which the liver cell % of control was determined as 96.5% and the parasite % of control is 66.6% (inactive).
